Measurements as given in PubChem BioAssay AID624256 (NMMLSC, 2012).
Screen size: about 360,000 compounds; about 3,700 (1%) were called active. Roughly 2% stayed inconclusive and do not appear here.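 Rule for the calls: active = normalized GFP-positive differentiation at or above the plate's own cutoff, the solvent-only control mean plus 3 SD; inconclusive = no clear call, values can overlap the other calls; inactive = the rest.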 What follows is part of a selection rich in actives, with near analogues and random picks from the rest.

Assay: induction of myeloid progenitor differentiation, primary screen, cell-based, flow cytometry, MLPCN library (AID 624256);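 for GFP+ MAC1+ double positive: cells exposed to compound for four days before flow analysis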;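 for normalized GFP-positive differentiation: cells exposed to compound for four days before flow analysis; 0% = DMSO wells and 100% = fulvestrant positive control at 5 µM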
Settings: ER-HoxA9 myeloid progenitors, lysozyme-GFP differentiation, at 10 µM; GFP+ MAC1+ double positive: measured here: differentiation confirmed by MAC1 staining, stronger effect = higher value; normalized GFP-positive differentiation: stronger effect = higher value

Structure (SMILES)	GFP+ MAC1+ double positive	outcome	normalized GFP-positive differentiation
COc1cc(N=Cc2c(O)c3ccccc3oc2=O)c(OC)cc1Cl	12%	–	239% (active)
COc1ccc(/C=C/C(=O)c2c(O)cc(OC)cc2OC)cc1	1.7%	inactive	–
CCC(c1nnnn1-c1ccc2c(c1)OCCO2)N1CCN(c2ccc(C(F)(F)F)cn2)CC1 (centres undefined)	0.4%	inactive	–
CC(OC(=O)CCCc1c[nH]c2ccccc12)C(=O)Nc1ccc(S(N)(=O)=O)cc1 (centres undefined)	0.5%	inactive	–
CCCCCn1nnnc1-c1nc2cc3ccccc3cc2[nH]c1=O	1.8%	inactive	–
CN1/C(=c2/s/c(=C3/C(=O)N(c4ccccc4)NC3=Nc3ccccc3)n(C)c2=O)C(C)(C)c2ccccc21	13.2%	–	200% (active)
COc1ccc(S(=O)(=O)N[C@@H]2C=C[C@@H](CC(=O)N3CCc4ccccc4C3)O[C@@H]2CO)cc1	1.9%	inactive	–
O=C1NC[C@H](CCCCN2C[C@H](Cc3ccccc3)N(Cc3ccccc3)C(=O)C2=O)N(CCc2ccc(O)cc2)C1=O	1%	inactive	–
Cc1cc(C)cc(NC(=O)CCN2C(=O)c3ccccc3C2=O)c1	0.5%	inactive	–
COc1ccccc1/C=C/C=N/NC(=O)CN1CCN(Cc2ccccc2)CC1	0.2%	inactive	–
Cn1c(CCC(=O)OCC(=O)NCc2ccccc2Cl)nc(=O)c2ccccc21	34.4%	–	369% (active)
Nc1nc2c(ncn2[C@@H]2O[C@H](CNS(=O)(=O)N3CCc4ccccc4C3)[C@@H](O)[C@H]2O)c(=O)[nH]1	0.7%	inactive	–
CCc1noc(C)c1C(=O)OCC(=O)c1ccc(NC(=O)CC(C)C)cc1	1.1%	inactive	–
O=C(NC1C2CC3CC(C2)CC1C3)c1ccc(N2CCNCC2)c([N+](=O)[O-])c1 (centres undefined)	0.8%	–	16.7% (active)
O=C(O)c1ccccc1-c1cccc2nncn12	0.5%	inactive	–
Nc1nc2ncccn2c1-c1ccccc1	2.1%	inactive	–
Fc1ccc(-c2ccc(NCCN3CCOCC3)nn2)cc1	0.2%	inactive	–
CN1C=CC=C/C1=C1\SC(=S)N(Cc2ccccc2)C1=O	0.2%	inactive	–
CCOC(=O)c1c(-c2ccc(C)cc2)csc1/N=C(\C)C1=C(O)c2ccccc2C1=O	10.3%	–	142% (active)

Structure (SMILES)	GFP+ MAC1+ double positive	outcome	normalized GFP-positive differentiation
O=C(NCCS(=O)(=O)N1CCN(c2ccccc2F)CC1)c1ccc(Br)o1	2.9%	inactive	–
COC(=O)C[C@@H]1C=C[C@@H](NS(=O)(=O)c2cccc(OC)c2)[C@@H](CO)O1	1.6%	inactive	–
O=C(CN1CCOC1=O)N1CCCC(Nc2ccc(F)c(F)c2)C1 (centres undefined)	3.1%	inactive	–
Cc1ccc(S(=O)(=O)N2CCN(c3ccccc3)CC2)cc1C	0.5%	inactive	–
CN(C)C(=O)c1cccc(-c2cnc3c(NC=O)cc(-c4ccc(F)cc4)cn23)c1	1.2%	inactive	–
COc1cc(C=C(OC(C)=O)c2ccc3c(c2)OCO3)cc(OC)c1OC	0.8%	inactive	–
CN1OC[C@@H]2CN(C(=O)C(C)(C)C)[C@H](c3ccc(-n4ccnc4)cc3)C[C@@H]21	0.2%	inactive	–
CSc1ccc(CN2CCC2(C)C(=O)NCc2ccccc2Br)cc1 (centres undefined)	0.7%	inactive	–
CN(CCO)C(=O)c1nc[nH]c1C(=O)N(C)Cc1ccccc1	0.2%	inactive	–
CC1CCc2sc(C(=O)NCC(c3ccco3)N3CCCCC3)cc2C1 (centres undefined)	0.5%	inactive	–
CNc1nc(=O)n(C2CCCO2)cc1C (centres undefined)	23.7%	–	172% (active)
COc1cccc(-c2noc(C3CCCN(C(=O)c4ccc(F)cc4)C3)n2)c1 (centres undefined)	1.2%	inactive	–
CCOc1ccc(CCN2C(=O)C(=O)N([C@@H](Cc3ccc(O)cc3)CN3CCC[C@H]3CN3C(=O)C(=O)NC[C@@H]3CC(C)C)C[C@@H]2Cc2ccccc2)cc1	1%	inactive	–
CCCN1C2=C(C(=O)CCC2)C(c2ccc(O)c(Br)c2)C2=C1CCCC2=O	3.4%	–	78.6% (active)
CCOC(=O)[C@]12CCC=C1N(Cc1ccccc1)C(=O)[C@H](CC(=O)N1CCCC1)C2	0.9%	inactive	–
CCN1C[C@@H]2[C@@H]3C(=O)N(Cc4ccccc4)C(=O)[C@@H]3[C@](C)(C1=O)N2C(=O)c1ccc(C(C)(C)C)cc1	1.2%	inactive	–
COc1ccc(COC[C@H](CC(C)C)N2CCN(C(=O)c3cccc(C(F)(F)F)c3)CCC2=O)cc1	0.4%	inactive	–
O[C@H]1CN(Cc2cccs2)[C@@H](c2ccc(Cl)cc2)C[C@@H]1n1cc(C2CC2)nn1	1.3%	–	3.49% (inactive)
Nc1ccc(C(=O)Nc2ccccc2N)cc1	1.3%	–	21.2% (active)

Structure (SMILES)	GFP+ MAC1+ double positive	outcome	normalized GFP-positive differentiation
O=C(O)Cc1ccc(-c2ccccc2)cc1	2.6%	–	92.4% (active)
Cc1ccc(C2CC(c3cccc(NS(C)(=O)=O)c3)=NN2S(C)(=O)=O)cc1 (centres undefined)	0.5%	inactive	–
CC1(C(=O)NCc2ccccc2)CN(S(C)(=O)=O)CC(=O)N1CC(F)(F)F (centres undefined)	1.4%	inactive	–
Cc1ccc(Nc2ccccc2N)cc1	0.6%	–	231% (active)
CCC(CC)C(C(=O)NC1CCCC1)N1CCN(c2cc(C)nc3ccccc23)CC1 (centres undefined)	1.2%	inactive	–
COc1ccc(C(C(=O)NCc2ccccc2)n2c(=O)c(-c3ccccc3)nc3ccccc32)cc1 (centres undefined)	5.2%	inactive	–
CC(=O)C1=CCC(c2ccccc2)N(S(=O)(=O)c2ccc(C)cc2)C1 (centres undefined)	1.6%	inactive	–
COc1cnc(-c2ccccn2)nc1Oc1ccc(C(C)(C)C)cc1	12.1%	–	308% (active)
Cc1ccc(-c2c(N)nc3ncccn23)cc1	1.5%	inactive	–
C=CCOc1ccc(/C=C/C(=O)OCC(=O)NC(C)c2ccc(F)cc2)cc1 (centres undefined)	0.7%	inactive	–
O=S1(=O)CC(N2CCN(CCO)CC2)CN1Cc1cn(Cc2ccc(Cl)cc2)nn1 (centres undefined)	1.6%	inactive	–
O=C(Nc1cccc2cccnc12)c1ccc2sc([C@H]3C[C@H](O)[C@@H](CO)O3)nc2c1	0.8%	inactive	–
CC(C)c1cccc(C(C)C)c1Nc1cn[nH]c1	0.2%	inactive	–
CN=c1scc(-c2cc(OC)ccc2OC)n1/N=C/c1c(C)[nH]c2ccccc12	1.2%	inactive	–
CN(C)N1C(N)=C(C#N)C(c2ccc(Br)cc2)C2=C1CCCC2=O (centres undefined)	0.4%	inactive	–
COc1cccc(-c2nc3n(n2)C(c2ccccc2Cl)C(C(N)=O)=C(C)N3)c1 (centres undefined)	1.5%	inactive	–
OC[C@@H]1CN(Cc2cccs2)C[C@H](n2cnc3c(Nc4ccccc4)ncnc32)O1	1.1%	inactive	–
CCOC(=O)C1C(C)C(C(C)(C)C)N(S(=O)(=O)c2ccc(C)cc2)C1c1ccccc1 (centres undefined)	2.4%	inactive	–
O=C(N[C@H]1CC[C@H](CC(=O)N2CCCCC2)O[C@@H]1CO)c1cccc(F)c1	1.6%	inactive	–
